The supplement of paper PMC10105736

Key:
Assay in all cases: MAPPIT interaction score (arbitrary units); higher = stronger binary interaction signal, active = hit call of the paper;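 active = MAPPIT score above the 99th percentile of random reference set scores in the same batch; inactive = at or below it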
CG31550 = conditions: MAPPIT configuration: N-N; pair source set: Lit-BS-16
GstE2 = conditions: MAPPIT configuration: N-N; pair source set: Finley_Y2H
PAN3 = conditions: MAPPIT configuration: N-N; pair source set: Lit-BS-16
Rbp6 = conditions: MAPPIT configuration: N-N; pair source set: Finley_Y2H
CG31600 = conditions: MAPPIT configuration: N-C; pair source set: screen_4
CG31523 = conditions: MAPPIT configuration: N-C; pair source set: screen_3
EMC5 = conditions: MAPPIT configuration: N-C; pair source set: screen_3
RNASEK = conditions: MAPPIT configuration: N-C; pair source set: screen_3
CG31121 = conditions: MAPPIT configuration: N-N; pair source set: Curagen_high_conf
CG3085 = conditions: MAPPIT configuration: N-C; pair source set: screen_3
CG8281 = conditions: MAPPIT configuration: N-N; pair source set: screen_1
Gale = conditions: MAPPIT configuration: N-N; pair source set: DPIM
PHDP = conditions: MAPPIT configuration: N-N; pair source set: Finley_Y2H
Vsx2 = conditions: MAPPIT configuration: N-N; pair source set: Finley_Y2H
eco = conditions: MAPPIT configuration: N-N; pair source set: screen_1
CG30472 = conditions: pair source set: RRS
CG32182 = conditions: MAPPIT configuration: N-N; pair source set: RRS
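Also: HEK293T cells with Epo stimulation, STAT-responsive firefly luciferase reporter, fold induction versus unstimulated cells divided by the larger fold induction of two negative controls lacking either bait or prey.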

B1: CycB (protein)
chain: MVGTTLKMRGDENASENFKQVQLKKLTVPSMEATTKRAALGDLQNRGISRPIAAKDAAQKDSKDLKLTDALRNAKARVDSHWKKQPLGSTNGNGNGAVPPKVNEGGVSAFLRSNSVRNRVPTKTTVEPTKVTVKSSSSENVNEPTLKREDSNLSKKSLTKLRAALAKPVMGVSGIRREPVAVSRKEAETKKELPETKKDSLEVKKDATRMPLIRGNSAVTTTTSTMPTTMSLSSKRLAGIEDIDANDKENLVLVSEYVNDIYDYLYQVELEQPIHKDHLAGQKEVSHKMRAVLIDWINEVHLQFHLAAETFQLAVAIIDRYLQVVKDTKRTYLQLVGVTALFIATKYEELFPPAIGDFVFITDDTYTARQIRQMELQIFKAIDCNLSRPLPIHFLRRYSKAAGAEDEHHTMSKYFIELASVDYEMATYRPSEIAAASLFLSLHLLNGNHRAGTGFNDRHWTPTLTFYSRYSAAHLRPITRLIAKLARDAPQAKLKAIYNKYQGSKFQKIALRTELTGALMDSIVGQSQRK
Q: With B1 as the binder, how does the MAPPIT interaction score (CG31550) read?
A: The MAPPIT interaction score was 0.517 (inactive).

Q: And the MAPPIT interaction score (GstE2)?
A: The MAPPIT interaction score was 0.748 (inactive).

Q: And the MAPPIT interaction score (PAN3)?
A: The MAPPIT interaction score was 0.557 (inactive).

Q: And the MAPPIT interaction score (Rbp6)?
A: The MAPPIT interaction score was 0.383 (inactive).

B2: zetaTry (protein)
chain: MSSSWIVGLLAFLVSLVALTQGLPLLEDLDEKSVPDGRIVGGYATDIAQVPYQISLRYKGITTPENPFRHRCGGSIFNETTIVTAAHCVIGTVASQYKVVAGTNFQTGSDGVITNVKEIVMHEGYYSGAAYNNDIAILFVDPPLPLNNFTIKAIKLALEQPIEGTVSKVSGWGTTSPGGYSSNQLLAVDVPIVSNELCDQDYEDFGDETYRITSAMLCAGKRGVGGADACQGDSGGPLAVRDELYGVVSWGNSCALPNYPGVYANVAYLRPWIDAVLAGL
Q: For B2, which MAPPIT interaction score (CG31600) is on record?
A: Its MAPPIT interaction score is 0.866 (inactive).

B3: CG33169 (protein)
chain: MRQLKGKVKETRKQKKERKLDNLETQAKIRTVVLPALGVLAVFLVLFVYLKTRPAVLA
Q: B3 was tested. Which MAPPIT interaction score (CG31523) did it give?
A: Its MAPPIT interaction score is 0.414 (inactive).

Q: And the MAPPIT interaction score (EMC5)?
A: Its MAPPIT interaction score is -0.647 (inactive).

Q: What about the MAPPIT interaction score (RNASEK) of the same binder?
A: Its MAPPIT interaction score is 0.381 (inactive).

B4: Hsc70-5 (protein)
chain: MLRVPKFLPRLARQAGVVPSHMSGASSMFRNLPGASNGISSQLRYKSGEVKGAVIGIDLGTTNSCLAVMEGKQAKVIENAEGARTTPSHVAFTKDGERLVGMPAKRQAVTNSANTFYATKRLIGRRFDDPEVKKDITNLSYKVVKASNGDAWVSSTDGKVYSPSQIGAFILMKMKETAEAYLNTPVKNAVVTVPAYFNDSQRQATKDAGQIAGLNVLRVINEPTAAALAYGMDKTEDKIIAVYDLGGGTFDISILEIQKGVFEVKSTNGDTLLGGEDFDNHIVNFLVAEFKKDSGIDIRKDNIAMQRLKEAAEKAKCELSSSQQTDINLPYLTMDAAGPQHMNLKLTRSKLESLVGDLIKRTIQPCQKALSDAEVSKSEIGEVLLVGGMTRMPKVQSTVQELFGRQPSRSVNPDEAVAVGAAVQGGVLAGDVTDVLLLDVTPLSLGIETLGGVFTRLISRNTTIPTKKSQVFSTASDGQTQVEIKVHQGEREMANDNKLLGSFTLVGIPPAPRGVPQIEVVFDIDANGIVHVSAKDKGTGKEQQIVIQSSGGLSKDEIENMIKKAEEYATADKQKRELIEIVNQGESIVHDTETKMEEFKSQLPAEECEKLKKEIADLRTLLANKETADLEEVRKATSSLQQSSLKLFELAYKKMSAERESNAGAGSSDSSSSSDTSGEAKKEEKN
Q: B4 was tested. Which MAPPIT interaction score (CG31121) did it give?
A: Its MAPPIT interaction score is 0.0518 (inactive).

B5: PolZ2 (protein)
chain: MQAEIKADIIVEAMEVLVNHILYVRGIYPSHIFKMKRMYNSPIYVSIFPPLNNYLAGVLKSAQELLRRRELQCLELIVYQKENEKLESYKMQLETQRSGLPAEDHLMEFEQNMRSVIYKISQRLNQAPKLPAGSCQFKVHLHTTQEAFIRFSHDSQYQEFPWLQTQKTESQATGRTVYLLPLARVDDLGLKMDVLIVN
Q: Which results are given for B5?
A: MAPPIT interaction score (CG3085): 1.42 (inactive); MAPPIT interaction score (CG8281): 1.67 (inactive); MAPPIT interaction score (Gale): 0.112 (inactive); MAPPIT interaction score (PHDP): -0.0614 (inactive); MAPPIT interaction score (Vsx2): 0.017 (inactive); MAPPIT interaction score (eco): 0.29 (inactive)

B6: Or43b (protein)
chain: MFGHFKLVYPAPISEPIQSRDSNAYMMETLRNSGLNLKNDFGIGRKIWRVFSFTYNMVILPVSFPINYVIHLAEFPPELLLQSLQLCLNTWCFALKFFTLIVYTHRLELANKHFDELDKYCVKPAEKRKVRDMVATITRLYLTFVVVYVLYATSTLLDGLLHHRVPYNTYYPFINWRVDRTQMYIQSFLEYFTVGYAIYVATATDSYPVIYVAALRTHILLLKDRIIYLGDPSNEGSSDPSYMFKSLVDCIKAHRTMLNFCDAIQPIISGTIFAQFIICGSILGIIMINMVLFADQSTRFGIVIYVMAVLLQTFPLCFYCNAIVDDCKELAHALFHSAWWVQDKRYQRTVIQFLQKLQQPMTFTAMNIFNINLATNINVAKFAFTVYAIASGMNLDQKLSIKE
Q: What does the source list for B6?
A: MAPPIT interaction score (CG30472; MAPPIT configuration: N-C): 0.0282 (inactive); MAPPIT interaction score (CG30472; MAPPIT configuration: N-N): 0.0958 (inactive)

B7: RpS3A (protein)
chain: MAVGKNKGLSKGGKKGGKKKVVDPFSRKDWYDVKAPNMFQTRQIGKTLVNRTQGQRIASDYLKGRVFEVSLADLQKDIDPERSFRKFRLIAEDVQDRNVLCNFHGMDLTTDKYRSMVKKWQTLIEAIVEAKTVDGYLLRVFCIGFTAKDQQSQRKTCYAQQSQVRKIRARMTDIITNEVSGADLKQLVNKLALDSIAKDIEKSCQRIYPLHDVYIRKVKVLKKPRFDVSKLLELHGDGGGKSVEAVVSSEGAVIDRPEGYEPPVQEAV
Q: With B7 as the binder, how does the MAPPIT interaction score (CG32182) read?
A: The MAPPIT interaction score was 0.147 (inactive).
